This passage reports growth inhibition results from PubChem BioAssay (NCI).

This is part of a sample that, as a whole, favours compounds with a hit. Of some 79,000 tested, about 15% had one in any assay. A number with no mark means an inactive call. Cut-off read from the data, not from the text of the source: active = growth inhibition above about 70%; inactive = the rest.

The first test is described as follows: NCI Yeast Anticancer Drug Screen. Data for the sgs1 mgt1 strain (AID 161).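 Note: 0% = growth of cultures given vehicle only.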 The settings on record: S. cerevisiae sgs1 mgt1 strain, at 50.0 µM, hits give high values. An outline of the steps: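 Yeast cells carrying a defined DNA-repair defect were exposed to test compounds. Growth inhibition was measured relative to vehicle-treated controls.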
Take `COC(=O)/C=C\CC(=O)OC`: the growth inhibition is -19.9%. For `C/C(=N\NC(=S)N1CCC(C2CCN(C(=S)N/N=C(\C)c3ccccn3)CC2)CC1)c1ccccn1`, the growth inhibition is 60.1%. Consider `CC1CCCN2C(=O)CN(Cc3ccccc3)CC(=O)N12` (centres undefined), for which the growth inhibition was -8.55%. Regarding `CC1CC(O)CC(C)(C)C1.CC1CC(O)CC(C)(C)C1.CC1CC(O)CC(C)(C)C1.CC1CC(O)CC(C)(C)C1.[Ti]` (centres undefined), the growth inhibition is 23.2%.

For the compound `NNC(=Nc1ccccc1)SCc1ccccc1`, the growth inhibition is 23.4%. Regarding `O=C(OC(=O)c1ccc(Cl)cc1)c1ccc(Cl)cc1`, the growth inhibition is 5.45%.

With `Clc1ccccc1C(Nc1nc2ccccc2s1)Nc1nc2ccccc2s1`, the growth inhibition is -10.9%. As for `CCCCCCCCCCN(CCCCCCCCCC)C(C)C(O)c1ccc2cc(Br)c3ccccc3c2c1` (centres undefined), the growth inhibition is -15.8%. For `O=CC(O)C(O)C(O)C(O)COC(=S)OCC(O)C(O)C(O)C(O)C=O` (centres undefined) (tested in a mixture with another compound), the growth inhibition is -2.85%.

Turning to `COc1ccc(/C=N/Nc2nc3ccccc3s2)cc1`, the growth inhibition is -3.15%. On the same count and under the same terms, next, `CCCCOC1NC(=O)NC(=O)C1(F)C(=O)OCC` (centres undefined): 5.45%.

`CCOC(=O)CC(=O)C(=O)NNC1=NCCN1`: the growth inhibition is 23.6%. As for `Nc1ccccc1N/N=C/c1ccccc1`, the growth inhibition is -15.4%. Still for that read-out and setting: next, `CC12CCC(=O)C=C1CCC1C2CCC2(C)C1CCC2(O)C(=O)Cn1c(=O)cc[nH]c1=O` (centres undefined): 1.5%. Consider `C/C(CC(=O)NC1=CC=C(NC(=O)C/C(C)=N\Nc2ccccc2)CC1)=N/Nc1ccccc1`, for which the growth inhibition was -18.8%. Same read-out and setting: with `CCCCCC(C)(O)CCC` (centres undefined) the figure was 3.65%. `CCOC(=O)CN1C(=O)CSC1=S`: the growth inhibition was 24.3%. On to `CC1(C)CC2(C)Sc3ccccc3N2C(=S)N1` (centres undefined), for which the growth inhibition is 13.8%. On to `O=[N+]([O-])c1cccc2c1ccc1nonc12`, for which the growth inhibition is 2.55%. Turning to `CC1=NOC(C)(O)/C1=N/O` (centres undefined), the growth inhibition is 17.9%.

Take `Cc1cc(Br)ccc1NC1=CC(=O)C(=O)c2ccccc21`: the growth inhibition is -3.4%.

In the case of `NC(=O)C(Cc1ccccc1)NC(=O)C1CCCN1` (centres undefined), the growth inhibition was 2.5%. As for `OCC(O)Cn1cnc2c(NO)ncnc21` (centres undefined), the growth inhibition is -8%. As for `O=C(O)COc1ccc(I)cc1I`, the growth inhibition was -4.85%. Consider `CCCCNCCS`, for which the growth inhibition was 2.7%.

Turning to `COC1(c2ccc(C)cc2)c2cccc3cccc(c23)C1(O)c1ccc(C)cc1` (centres undefined), the growth inhibition was 12%. On the same count and under the same terms, next, `C[N+]([O-])(C/C=C/c1ccccc1)c1ccccc1` (centres undefined): -2.65%. Consider `NNC(=O)Nc1ccccc1`, for which the growth inhibition was -0.5%. As for `OCC[N+]1(CCO)CCOCC1`, the growth inhibition is -0.05%. For `CCO/C=C1/C(=O)N(C)c2c1c(=O)n(C)c(=O)n2C`, the growth inhibition is -4.05%.

As for `Cc1nc2ccccc2[nH]1`, the growth inhibition was -4%. Take `Cc1cccc(NC(=O)CSc2nnc(Cc3ccccc3)o2)c1`: the growth inhibition was -15.1%. In the case of `Cc1ccc(S(=O)(=O)n2ccnc2)cc1`, the growth inhibition is -1.25%. As to `CCCCCCCCCCCC1=C(O)C(=O)C(I)=C(O)C1=O`, the growth inhibition was 63.1%. Still for that read-out and setting: next, `C[C@@]12CCC[C@H]1[C@@H]1CC=C3C[C@@H](S)CC[C@]3(C)[C@H]1CC2`: -3.25%. Take `C[Si](Cn1ccc(=O)n(C[Si](C)(c2ccccc2)c2ccccc2)c1=O)(c1ccccc1)c1ccccc1`: the growth inhibition was -12.3%. For `COc1ccc(C2CC(=O)NC2=O)cc1OC` (centres undefined), the growth inhibition was -6.55%. For the compound `O=C(O)/C=N\Nc1nc2ccccc2[nH]1`, the growth inhibition is 1.9%. `CCC(=O)OCCSCCOC(=O)CC`: the growth inhibition is -6.4%. On the same count and under the same terms, with `CC(C)[Si](C#CC[Si](C(C)C)(C(C)C)C(C)C)(C(C)C)C(C)C` the figure was -17.4%.

A short description of another test: NCI Yeast Anticancer Drug Screen. Data for the cln2 rad14 strain (AID 165).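 Note: 0% = growth equal to vehicle treated cultures.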 The settings on record: S. cerevisiae cln2 rad14 strain, at 50.0 µM, hits give high values. An outline of the steps: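 Yeast carrying cln2 and rad14 alterations (cell cycle control and DNA damage repair) were exposed to compounds. Growth inhibition was measured against vehicle-treated controls.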
Consider `C/C(=N\NC(=S)N1CCC(C2CCN(C(=S)N/N=C(\C)c3ccccn3)CC2)CC1)c1ccccn1`, for which the growth inhibition was 45.2%. For the compound `CC1CCCN2C(=O)CN(Cc3ccccc3)CC(=O)N12` (centres undefined), the growth inhibition was 13.4%. For `CC1CC(O)CC(C)(C)C1.CC1CC(O)CC(C)(C)C1.CC1CC(O)CC(C)(C)C1.CC1CC(O)CC(C)(C)C1.[Ti]` (centres undefined), the growth inhibition was 15.1%. Still for that read-out and setting: with `NNC(=Nc1ccccc1)SCc1ccccc1` the figure was 7.75%. In the case of `O=C(OC(=O)c1ccc(Cl)cc1)c1ccc(Cl)cc1`, the growth inhibition is -8.15%.

On to `Clc1ccccc1C(Nc1nc2ccccc2s1)Nc1nc2ccccc2s1`, for which the growth inhibition is 4.65%. On to `CCCCCCCCCCN(CCCCCCCCCC)C(C)C(O)c1ccc2cc(Br)c3ccccc3c2c1` (centres undefined), for which the growth inhibition is -16.9%. Turning to `O=CC(O)C(O)C(O)C(O)COC(=S)OCC(O)C(O)C(O)C(O)C=O` (centres undefined) (tested in a mixture with another compound), the growth inhibition was -3.1%. Consider `COc1ccc(/C=N/Nc2nc3ccccc3s2)cc1`, for which the growth inhibition was -41.4%. On to `CCCCOC1NC(=O)NC(=O)C1(F)C(=O)OCC` (centres undefined), for which the growth inhibition is 9.4%.

Regarding `CCOC(=O)CC(=O)C(=O)NNC1=NCCN1`, the growth inhibition is 2.45%. `Nc1ccccc1N/N=C/c1ccccc1`: the growth inhibition was -37.5%. Regarding `CC12CCC(=O)C=C1CCC1C2CCC2(C)C1CCC2(O)C(=O)Cn1c(=O)cc[nH]c1=O` (centres undefined), the growth inhibition is 14.7%. `C/C(CC(=O)NC1=CC=C(NC(=O)C/C(C)=N\Nc2ccccc2)CC1)=N/Nc1ccccc1`: the growth inhibition was -9.35%. `CCCCCC(C)(O)CCC` (centres undefined): the growth inhibition was -3.45%. Still for that read-out and setting: next, `CCOC(=O)CN1C(=O)CSC1=S`: 22.4%; `CC1(C)CC2(C)Sc3ccccc3N2C(=S)N1` (centres undefined): -19.6%.

Regarding `O=[N+]([O-])c1cccc2c1ccc1nonc12`, the growth inhibition is -52.1%.

In the case of `CC1=NOC(C)(O)/C1=N/O` (centres undefined), the growth inhibition is -2.75%. `Cc1cc(Br)ccc1NC1=CC(=O)C(=O)c2ccccc21`: the growth inhibition is 11.3%.

For the compound `NC(=O)C(Cc1ccccc1)NC(=O)C1CCCN1` (centres undefined), the growth inhibition is -33.9%. In the case of `OCC(O)Cn1cnc2c(NO)ncnc21` (centres undefined), the growth inhibition was -15.2%. Same read-out and setting: next, `O=C(O)COc1ccc(I)cc1I`: -37.5%; `CCCCNCCS`: 6.9%. As to `COC1(c2ccc(C)cc2)c2cccc3cccc(c23)C1(O)c1ccc(C)cc1` (centres undefined), the growth inhibition is 21.6%.

Regarding `C[N+]([O-])(C/C=C/c1ccccc1)c1ccccc1` (centres undefined), the growth inhibition was 5.45%. On to `NNC(=O)Nc1ccccc1`, for which the growth inhibition was -13.6%. In the case of `OCC[N+]1(CCO)CCOCC1`, the growth inhibition is -15.1%. Take `CCO/C=C1/C(=O)N(C)c2c1c(=O)n(C)c(=O)n2C`: the growth inhibition was -14.3%.

`Cc1nc2ccccc2[nH]1`: the growth inhibition was 5.85%. Turning to `Cc1cccc(NC(=O)CSc2nnc(Cc3ccccc3)o2)c1`, the growth inhibition was -39.2%.

In the case of `Cc1ccc(S(=O)(=O)n2ccnc2)cc1`, the growth inhibition is 15.9%.

Regarding `CCCCCCCCCCCC1=C(O)C(=O)C(I)=C(O)C1=O`, the growth inhibition is 51.3%.

For `C[C@@]12CCC[C@H]1[C@@H]1CC=C3C[C@@H](S)CC[C@]3(C)[C@H]1CC2`, the growth inhibition is -31.1%. For the compound `C[Si](Cn1ccc(=O)n(C[Si](C)(c2ccccc2)c2ccccc2)c1=O)(c1ccccc1)c1ccccc1`, the growth inhibition is -13.9%. `COc1ccc(C2CC(=O)NC2=O)cc1OC` (centres undefined): the growth inhibition is -12.2%.

In the case of `O=C(O)/C=N\Nc1nc2ccccc2[nH]1`, the growth inhibition was -11.1%. On the same count and under the same terms, with `CCC(=O)OCCSCCOC(=O)CC` the figure was -10.3%; with `CC(C)[Si](C#CC[Si](C(C)C)(C(C)C)C(C)C)(C(C)C)C(C)C`, -17.6%.
